Assay results from PubChem BioAssay (Tox21).
Active and inactive are the calls of the source. A call without a number means that no potency is given here. Calls follow the shape of the dose curve; as a rule, active = well fitted activation curve with a large enough effect in the repeat runs; inconclusive = weak or mixed curves; inactive = flat fitted curve, though single readings scatter.

molecular target: KiSS-1 receptor (Homo sapiens) (UniProt Q969F8); test: Human kisspeptin (KISS1R) small molecule agonists, calcium flux assay in KISS1R-HEK293 cells (AID 1920064); conditions: KISS1R-HEK293, calcium flux fluorescence, agonist; series mostly up to 76.8 µM
Sequence (Q969F8 whole entry, looked up): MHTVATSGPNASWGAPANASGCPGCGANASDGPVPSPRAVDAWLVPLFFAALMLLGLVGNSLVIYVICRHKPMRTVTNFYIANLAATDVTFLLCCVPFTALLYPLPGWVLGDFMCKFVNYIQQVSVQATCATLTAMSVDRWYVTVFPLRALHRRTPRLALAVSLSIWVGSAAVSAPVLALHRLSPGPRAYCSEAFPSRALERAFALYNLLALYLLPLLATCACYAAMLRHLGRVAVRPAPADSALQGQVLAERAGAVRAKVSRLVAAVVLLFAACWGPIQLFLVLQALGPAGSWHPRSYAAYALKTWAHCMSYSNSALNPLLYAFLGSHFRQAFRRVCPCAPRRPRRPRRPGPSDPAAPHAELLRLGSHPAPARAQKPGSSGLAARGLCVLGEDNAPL
Text: National Center for Advancing Translational Sciences [NCATS]
Division of Preclinical Innovation [DPI]
U.S. Environmental Protection Agency [EPA]
National Institutes of Environmental Health Sciences [NIEHS]
National Toxicology Program [NTP]
U.S. Food and Drug Administration [FDA]
Kisspeptin and its receptor KISS1R play key roles in mammalian reproduction due to their involvement in the onset of puberty and control of the hypothalamic-pituitary-gonadal axis such as regulates GnRH release from the hypothalamus. The kisspeptin/KISS1R system also plays a direct role in peripheral organs (including the ovary, testis, uterus, and placenta) and is implicated in reproductive diseases such as miscarriage and polycystic ovary syndrome (PCOS). Abnormal KISS1R activity is associated with abnormal puberty, infertility, endometriosis, and hormone-dependent tumors. The KISS1 receptor (KISS1R, also called GPR54), a G-protein-coupled receptor (GPCR), acts (through phospholipase C) to increase intracellular inositol trisphosphate and then release intracellular calcium stores. Cell-based KISS1R-HEK293 assay is using HEK293 cells that have been genetically engineered to express the human KISS1R, which activity can be measured by calcium signaling. A compound/drug can activate (agonist) KISS1R that can be monitored by levels of intracellular calcium.
KISS1R-HEK293 cells developed by Codex Corp contain human KISS1R gene, which was stably integrated into HEK 293 cells. The compound activation can be detected by fluorescence intensity via calcium flux assay. This cell line has been used to screen the Tox21 10K compound library to identify agonists of KISS1R.
KISS1R-Hek293 cells were dispensed at 1500 cells/4uL/well in 1536-well black wall/clear bottom plates using a multidrop dispenser. After the assay plates were incubated at a 37 C/5% CO2 incubator for 18 hours, 4 microL of Calcium Dye Solution was added to each well. The plates were incubated at 37 C for 1 hour. And then 23 nL of compounds dissolved in DMSO, positive controls, or DMSO only was transferred to the assay plate by a pin tool station. The fluorescence intensity in the plates was measured using FDSS 7000EX kinetic plate reader with a filter set of Ex/Em=480/540 for 3 min at 1 sec intervals. Each test compound was measured at 15 concentrations and in triplicates.

Compound	Potency
OCc1cccnc1	inactive
CC(=O)Oc1ccc(C(c2ccc(OC(C)=O)cc2)c2ccccn2)cc1	inactive
CN(C)CCC(c1ccccc1)c1ccccn1 (stereo not given)	inactive
O=S1(=O)CC=CC1	inactive
NNc1ccc(C(=O)O)cc1	inactive
O=C1O[C@H]([C@@H](O)CO)C(O)=C1O	inactive
O=C1NS(=O)(=O)c2ccccc21	inactive
CCCCCCCCCCN	inactive
Oc1c(Cl)cc(Cl)c(Cl)c1Cl	inactive
C[Si](O[Si](C)(C)C)O[Si](C)(C)C	inactive
CC(=O)OCCOC(C)=O	inactive
CCn1c2ccccc2c2cc(N)ccc21	inactive
Oc1ccccc1	inactive
OC1C(O)C(O)C(O)C(O)C1O (stereo not given)	inactive
CC(C)=CCO	inactive
O=c1[nH]c(=O)n([C@H]2C[C@H](O)[C@@H](CO)O2)cc1Br	inactive
O=C(O)Cc1c[nH]c2ccccc12	inactive
C=C(C)C(=O)Nc1ccc(Cl)c(Cl)c1	inactive
CC1(C)[C@@H]2CC[C@@]1(C)C(=O)C2	inactive
CCO[Si](CCCN)(OCC)OCC	inactive

Compound	Potency
Clc1ccc(Cl)c(Cl)c1Cl	inactive
O=C(O)c1ccccc1	inactive
CCNc1cccc(C)c1	inactive
CCCCNC(=O)NS(=O)(=O)c1ccc(N)cc1	inactive
C=C(C)C(=O)OCCCCCC	inactive
CC(O)CO (stereo not given)	inactive
Cc1ccnc2c1NC(=O)c1cccnc1N2C1CC1	inactive
C[C@](N)(Cc1ccc(O)c(O)c1)C(=O)O	inactive
CC(C)[C@@H]1CC[C@@H](C)C[C@H]1O	inactive
CCCCCCCC(=O)OCC(COC(=O)CCCCCCC)OC(=O)CCCCCCC	inactive
O=C(O)c1cccc(C(=O)O)c1	inactive
C[C@]12CC[C@@H]3c4ccc(O)cc4CC[C@H]3[C@@H]1C[C@@H](O)[C@@H]2O	inactive
CCc1ccc(CCOc2ccc(CC3SC(=O)NC3=O)cc2)nc1 (stereo not given)	inactive
CN(C)CCN(Cc1cccs1)c1ccccn1	inactive
OC[C@@H](O)[C@@H](O)[C@H](O)[C@H](O)CO	inactive
Cc1c(C(N)=O)cc([N+](=O)[O-])cc1[N+](=O)[O-]	inactive
CC1=C(C)S(=O)(=O)CCS1(=O)=O	inactive
CCCCCCCCCCCCCCCO	inactive
C=C(C)C(=O)OCC(C)C	inactive
O=C(O)c1cc(C(=O)O)cc(S(=O)(=O)O)c1	inactive
